Source: PubChem BioAssay (NCI)
About 79,000 compounds went through this panel and 15% of them were active in at least one assay; those are over-represented in the sample as a whole. Activity calls are given as the source filed them. No stated cut-off is given here; in the data, active means growth inhibition above about 70%; inactive means the rest.

Assays:
[1] = NCI Yeast Anticancer Drug Screen. Data for the rad52 strain (AID 147);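 further: 0% = growth of vehicle-treated control cultures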; details: S. cerevisiae rad52 mutant growth inhibition, stronger effect = higher value
Method in brief: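 Inhibition of yeast growth, referenced to vehicle controls, was the measured output for a strain with defective DNA damage repair.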

[2] = NCI Yeast Anticancer Drug Screen. Data for the wt1 strain (AID 149);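 further: 0% = growth of vehicle-treated wt1 cultures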; details: S. cerevisiae wt1 strain (SPY 50644) growth inhibition, stronger effect = higher value
Method in brief: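 The wt1 strain was treated with compounds, and growth was compared with vehicle-treated cultures to give inhibition.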

[3] = NCI Yeast Anticancer Drug Screen. Data for the rad50EPP+ strain (AID 151);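 further: 0% = growth of vehicle-treated control cultures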; details: S. cerevisiae rad50 mutant strain, stronger effect = higher value
Method in brief: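 Genetically defined yeast (rad50EPP+, DNA damage repair alteration) is grown with compound, and inhibition of growth is expressed relative to vehicle-treated controls.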

[4] = NCI Yeast Anticancer Drug Screen. Data for the mgt1 strain (AID 153); details: S. cerevisiae mgt1 mutant growth inhibition, stronger effect = higher value
Method in brief: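 In the mgt1 strain, test compounds were added and growth inhibition was determined relative to vehicle-treated controls.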

[5] = NCI Yeast Anticancer Drug Screen. Data for the rad50 strain (AID 155);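 further: 0% = growth of vehicle-only cultures of the same strain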; details: S. cerevisiae rad50 strain growth inhibition, stronger effect = higher value
Method in brief: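 Cells are treated with compound, grown, and their growth is then scored against vehicle-only cultures of the same repair-deficient yeast strain.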

[6] = NCI Yeast Anticancer Drug Screen. Data for the mec2-1 strain (AID 157); details: S. cerevisiae mec2-1 strain, stronger effect = higher value
Method in brief: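 Each compound was tested on mec2-1 yeast, a strain altered in DNA damage repair or cell cycle control. Growth inhibition is reported relative to vehicle.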

[7] = NCI Yeast Anticancer Drug Screen. Data for the rad14 strain (AID 159);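 further: 0% = growth of vehicle-treated control cultures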; details: S. cerevisiae rad14 strain growth inhibition, stronger effect = higher value
Method in brief: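 Readout: yeast growth inhibition, referenced to vehicle-only cultures. Strain bears a defined alteration in DNA damage repair.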

[8] = NCI Yeast Anticancer Drug Screen. Data for the sgs1 mgt1 strain (AID 161);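 further: 0% = growth of cultures given vehicle only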; details: S. cerevisiae sgs1 mgt1 strain, stronger effect = higher value
Method in brief: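 Genetically altered yeast, compound exposure, growth inhibition relative to vehicle.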

[9] = NCI Yeast Anticancer Drug Screen. Data for the CLN2oe strain (AID 163);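 further: 0% = growth of vehicle-only control cultures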; details: S. cerevisiae CLN2oe strain, stronger effect = higher value
Method in brief: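 First, the altered yeast strain was treated with each compound; second, its growth was measured; finally, inhibition was derived by comparison with vehicle controls.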

[10] = NCI Yeast Anticancer Drug Screen. Data for the cln2 rad14 strain (AID 165);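 further: 0% = growth equal to vehicle treated cultures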; details: S. cerevisiae cln2 rad14 strain, stronger effect = higher value
Method in brief: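 Test compounds were added to cln2 rad14 yeast cultures; inhibition of growth was then determined by comparison with vehicle treatment.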

[11] = NCI Yeast Anticancer Drug Screen. Data for the bub3 strain (AID 167); details: S. cerevisiae bub3 mutant strain, stronger effect = higher value
Method in brief: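 Part of a panel of yeast mutants defective in DNA damage repair or cell cycle regulation. Each strain is grown with compound, and inhibition is calculated relative to solvent-treated cultures.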

[12] = NCI Yeast Anticancer Drug Screen. Data for the wt2 strain (AID 169);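 further: 0% = growth of vehicle-treated yeast cultures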; details: S. cerevisiae wt2 strain growth inhibition, stronger effect = higher value
Method in brief: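 The panel's yeast strains carry defined changes in DNA repair or cell cycle genes. Each strain is grown with compound, and growth loss is scored relative to vehicle.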

[13] = NCI Yeast Anticancer Drug Screen. Data for the sgs1 strain (AID 173);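 further: 0% = growth of vehicle-only control cultures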; details: S. cerevisiae sgs1 mutant, stronger effect = higher value
Method in brief: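 Vehicle-treated cultures served as reference for growth inhibition of a yeast strain altered in DNA damage repair or cell cycle control after compound exposure.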

[14] = NCI Yeast Anticancer Drug Screen. Data for the mlh1 rad18 strain (AID 175); details: S. cerevisiae mlh1 rad18 strain growth inhibition, stronger effect = higher value
Method in brief: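 Inhibition values reflect reduced growth of mutant yeast versus vehicle-treated controls following compound exposure; the mutations affect DNA damage repair.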

[15] = NCI Yeast Anticancer Drug Screen. Data for the rad18 strain (AID 177); details: S. cerevisiae rad18 mutant growth inhibition, stronger effect = higher value
Method in brief: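 Steps: expose repair-mutant yeast to compound; measure growth; express as inhibition relative to vehicle control.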

[16] = at 5.0 µM (retest, dose inferred, filed as 0.5)
[17] = at 50.0 µM (retest, dose inferred, filed as 5.0)

Measured: growth inhibition

Cc1ccc(S(=O)(=O)NC(=O)NC2=NC(C)(C)N(c3ccc(Cl)c(Cl)c3)C(N)=N2)cc1
inactive: [1]; at 1.2 µM -2% | [1]; at 3.7 µM -2% | [1]; at 11.0 µM -1% | [1]; at 33.0 µM -3% | [1]; at 100.0 µM -3% | [2]; at 1.2 µM -2% | [2]; at 3.7 µM 1% | [2]; at 11.0 µM -1% | [2]; at 33.0 µM -1% | [2]; at 100.0 µM -3% | [3]; at 1.2 µM -2% | [3]; at 3.7 µM -3% | [3]; at 11.0 µM -1% | [3]; at 33.0 µM -2% | [3]; at 100.0 µM 4% | [4]; at 1.2 µM 0% | [4]; at 3.7 µM -1% | [4]; at 11.0 µM -4% | [4]; at 33.0 µM 1% | [4]; at 100.0 µM -5% | [5]; at 1.2 µM -2% | [5]; at 3.7 µM -4% | [5]; [16] 7% | [5]; at 11.0 µM -5% | [5]; at 33.0 µM -3% | [5]; [17] 1% | [5]; at 50.0 µM -1.3% | [5]; at 100.0 µM -4% | [6]; at 1.2 µM -2% | [6]; at 3.7 µM 2% | [6]; [16] 1% | [6]; at 11.0 µM 4% | [6]; at 33.0 µM -3% | [6]; [17] -3% | [6]; at 50.0 µM -3.35% | [6]; at 100.0 µM -3% | [7]; at 1.2 µM -1% | [7]; at 3.7 µM 0% | [7]; at 11.0 µM 1% | [7]; at 33.0 µM 1% | [7]; at 100.0 µM 0% | [8]; [16] 6% | [8]; [17] -6% | [8]; at 50.0 µM 4.25% | [9]; at 1.2 µM -9% | [9]; at 3.7 µM -5% | [9]; at 11.0 µM -5% | [9]; at 33.0 µM -1% | [9]; at 100.0 µM -11% | [10]; [16] 1% | [10]; [17] 1% | [11]; at 1.2 µM -2% | [11]; at 3.7 µM -7% | [11]; [16] 1% | [11]; at 11.0 µM -6% | [11]; at 33.0 µM -8% | [11]; [17] -1% | [11]; at 50.0 µM -23.9% | [11]; at 100.0 µM -5% | [12]; at 1.2 µM -3% | [12]; at 3.7 µM -4% | [12]; at 11.0 µM -3% | [12]; at 33.0 µM -4% | [12]; at 100.0 µM -3% | [13]; at 1.2 µM -1% | [13]; at 3.7 µM -2% | [13]; at 11.0 µM -1% | [13]; at 33.0 µM -2% | [13]; at 100.0 µM -2% | [14]; [16] 0% | [14]; [17] 47% | [14]; at 50.0 µM 2.35% | [15]; at 1.2 µM -1% | [15]; at 3.7 µM 2% | [15]; at 11.0 µM 4% | [15]; at 33.0 µM 1% | [15]; at 100.0 µM -1%
active: [10]; at 50.0 µM 79.4%

O=C1C(Nc2ccccc2)=C(Oc2ccccc2)C(=O)c2ccccc21
active: [11]; at 50.0 µM 82.5% | [11]; at 100.0 µM 70%
inactive: [1]; at 1.2 µM -3% | [1]; at 3.7 µM -6% | [1]; at 11.0 µM 1% | [1]; at 33.0 µM 23% | [1]; at 100.0 µM 32% | [2]; at 1.2 µM 3% | [2]; at 3.7 µM -10% | [2]; at 11.0 µM 7% | [2]; at 33.0 µM -4% | [2]; at 100.0 µM 14% | [3]; at 1.2 µM 5% | [3]; at 3.7 µM 20% | [3]; at 11.0 µM 28% | [3]; at 33.0 µM 58% | [3]; at 100.0 µM 60% | [4]; at 1.2 µM 5% | [4]; at 3.7 µM -2% | [4]; at 11.0 µM 2% | [4]; at 33.0 µM 1% | [4]; at 100.0 µM -1% | [5]; at 1.2 µM -6% | [5]; at 3.7 µM -11% | [5]; [16] -1% | [5]; at 11.0 µM -5% | [5]; at 33.0 µM 27% | [5]; [17] 26% | [5]; at 50.0 µM 23.7% | [5]; at 100.0 µM 38% | [6]; at 1.2 µM 2% | [6]; at 3.7 µM 1% | [6]; [16] 3% | [6]; at 11.0 µM 6% | [6]; at 33.0 µM 3% | [6]; [17] 20% | [6]; at 50.0 µM 24.4% | [6]; at 100.0 µM 2% | [7]; at 1.2 µM 13% | [7]; at 3.7 µM 0% | [7]; at 11.0 µM 4% | [7]; at 33.0 µM 9% | [7]; at 100.0 µM -15% | [8]; [16] -2% | [8]; [17] 17% | [8]; at 50.0 µM 16.4% | [9]; at 1.2 µM -6% | [9]; at 3.7 µM -2% | [9]; at 11.0 µM 1% | [9]; at 33.0 µM -1% | [9]; at 100.0 µM -4% | [10]; [16] -7% | [10]; [17] 1% | [10]; at 50.0 µM 5.25% | [11]; at 1.2 µM 3% | [11]; at 3.7 µM 9% | [11]; [16] 16% | [11]; at 11.0 µM 23% | [11]; at 33.0 µM 55% | [11]; [17] 59% | [12]; at 1.2 µM -10% | [12]; at 3.7 µM 0% | [12]; at 11.0 µM 11% | [12]; at 33.0 µM 35% | [12]; at 100.0 µM 29% | [13]; at 1.2 µM -7% | [13]; at 3.7 µM -2% | [13]; at 11.0 µM 3% | [13]; at 33.0 µM 15% | [13]; at 100.0 µM 16% | [14]; [16] -3% | [14]; [17] 30% | [14]; at 50.0 µM 58.8% | [15]; at 1.2 µM -4% | [15]; at 3.7 µM 4% | [15]; at 11.0 µM 4% | [15]; at 33.0 µM 14% | [15]; at 100.0 µM 1%
